Screening results from PubChem.
Shown is part of a subset that was picked to be rich in hits.
Cycloheximide cs = counter-screen for Shiga toxin inhibitors: cycloheximide protein synthesis inhibition; cell reporter, cycloheximide protein synthesis inhibition counterscreen; max response, %; hit rate 12% among 300,000; AID 2314; in the data active = max response mostly above about 13%, no sharp cut-off; inactive = mostly below about 14%; note: read at 38.3 µM for the half of the compounds with a filed dose; 0% is about no effect
MARV entry inh = blocks Marburg virus binding to or entry into cells; hit rate 1.8% among 300,000; AID 540276; Marburg virus pseudotyped entry inhibition, cell reporter; Potency, µM (top dose mostly 37.8 µM), inactives show at the highest dose activity change, negative = inhibition, usual class: inhibitors; calls by dose curve; tested in HEK293 cells; note: potency is the fitted concentration of half-maximal effect; % is set by controls: 0 for no effect and ±100 for the full control effect
LASV entry inh = inhibitors of Lassa virus binding or cell entry; Potency, µM (doses to about 37.9 µM), without a hit: top-dose activity change, negative = inhibition, hits mostly inhibitors; hit rate 1.2% among 300,000; Lassa virus pseudotype entry inhibition, cell reporter; calls by dose curve; tested in HEK293 cells; note: potency is the fitted concentration of half-maximal effect; % is set by controls: 0 for no effect and ±100 for the full control effect; nearly all actives have a fitted effect of over 50% in size
Shiga toxin inh = blocks Shiga toxin action in Vero cells; Vero cells, Shiga toxin protein synthesis inhibition reporter; hit rate 9.2% among 290,000; inhibition, % at 38.7 µM; AID 2315; in the data active = inhibition mostly above about 28%, no sharp cut-off; inactive = mostly below about 43%; note: 0% is about no effect
Vaccinia mCherry = inhibitors of vaccinia virus infection (mCherry reporter signal); Vaccinia virus mCherry reporter infection, fluorescence; hit rate 0.63% among 310,000; Potency, µM (titrated, usually from 36.5 µM), for inactives: at the top dose activity change, negative = inhibition, most hits filed as inhibitors; calls by dose curve; tested in A549 cells; note: potency is the fitted concentration of half-maximal effect; % is set by controls: 0 for no effect and ±100 for the full control effect; nearly all actives have a fitted effect of over 35% in size
VACV Venus inh = inhibitors of vaccinia virus (Venus reporter); AID 720580; hit rate 0.46% among 330,000; Potency, µM (doses to about 36.5 µM), without a hit: at the top dose activity change, negative = inhibition, actives largely listed as inhibitors; Vaccinia virus Venus reporter expression, fluorescence; calls by dose curve; tested in A549 cells; note: potency is the fitted concentration of half-maximal effect; % is set by controls: 0 for no effect and ±100 for the full control effect; nearly all actives have a fitted effect of over 30% in size
* = called active by the depositor; [ ] = remark or other dose.

Screening Fc1ccccc1CNCCc1c[nH]c2ccccc12 returned Cycloheximide cs -6, MARV entry inh inconclusive, LASV entry inh 4%[46.1 µM], Shiga toxin inh -4, Vaccinia mCherry -12% and VACV Venus inh -6%.
Screening COc1ccc(-c2cc3nc(-c4ccccc4)cc(N4CCCC(O)C4)n3n2)cc1 (stereo not given) returned Cycloheximide cs 2, Shiga toxin inh -11, Vaccinia mCherry 13µM* and VACV Venus inh inconclusive.
`CCC(=O)Nc1ccc(-c2nnc(-c3ccccc3)o2)cc1` gave Cycloheximide cs 18*, MARV entry inh inconclusive, LASV entry inh inconclusive, Shiga toxin inh 61, Vaccinia mCherry -17% and VACV Venus inh -26%.
`O=C(CCn1c(=O)oc2ccccc21)Nc1nc2ccccc2s1` gave Cycloheximide cs 13*, Shiga toxin inh 44*, Vaccinia mCherry inactive and VACV Venus inh 4%.
Cc1ccc(-c2nnc(-c3ccc4c(c3)OCO4)o2)cc1 was read as Cycloheximide cs 46*, MARV entry inh -20%[46.1 µM], LASV entry inh 4%, Shiga toxin inh 101*, Vaccinia mCherry inactive and VACV Venus inh -1%.
For O[C@H]1C[C@H](c2ccccc2)N(CC2CCCCC2)C[C@H]1n1cc(-c2ccc(F)cc2)nn1 the results were LASV entry inh -35%[46.1 µM].
`COc1ccc(/C=C/C(=O)Nc2cccc(S(=O)(=O)NC3=NCCCCC3)c2)cc1` gave Cycloheximide cs 26* and Shiga toxin inh 74*.
O=C(CSc1nncs1)Nc1cccc2ccccc12 was read as MARV entry inh 4%, LASV entry inh 14%, Vaccinia mCherry -12% and VACV Venus inh -11%.
Screening COC(=O)c1sc2nc(CSc3nc4ccc(C)cc4[nH]3)[nH]c(=O)c2c1C returned Cycloheximide cs -5, MARV entry inh -6%, LASV entry inh -10%, Shiga toxin inh -6 and VACV Venus inh -5%.
For CCCONC(=O)Nc1ccccc1[N+](=O)[O-] the results were Cycloheximide cs 8, MARV entry inh 6%, LASV entry inh 21%, Shiga toxin inh 14, Vaccinia mCherry -15% and VACV Venus inh 6%.
Screening CCc1nnc(NC(=O)COc2ccc([N+](=O)[O-])cc2)s1 returned Cycloheximide cs -1, MARV entry inh -12%[46.1 µM], LASV entry inh 3%[46.1 µM], Shiga toxin inh -2, Vaccinia mCherry -1% and VACV Venus inh -7%.
COc1ccc(CNC(=O)C2CCCN2c2nc(C)c3ccccc3n2)cc1 (stereo not given) was read as Vaccinia mCherry -10% and VACV Venus inh -1%.
For Cc1cc2ncn(C(=O)N3CCCCCC3)c2cc1C the results were Cycloheximide cs 19*, MARV entry inh 2%, LASV entry inh 19%, Shiga toxin inh active, Vaccinia mCherry inactive and VACV Venus inh -10%.
COc1ccc(CN=C2NN=C(c3ccc(Cl)cc3)CS2)cc1 was read as Cycloheximide cs 21*, MARV entry inh 23%[46.1 µM], LASV entry inh 2%, Shiga toxin inh 52*, Vaccinia mCherry inactive and VACV Venus inh -10%.
Screening COC(=O)c1cc(NC(=O)/C=C/c2ccccc2)ccc1O returned Cycloheximide cs 48* and Shiga toxin inh 121*.
`COc1cc(/C=C2\Oc3cc(O)ccc3C2=O)ccc1O` gave Cycloheximide cs 51*, Shiga toxin inh 70*, Vaccinia mCherry 36% and VACV Venus inh 372%.
Screening COC(=O)Cn1cc(C(=O)c2ccccc2F)c2ccccc21 returned Cycloheximide cs -2, MARV entry inh inconclusive, LASV entry inh inconclusive, Shiga toxin inh 1, Vaccinia mCherry -14% and VACV Venus inh -9%.
`O=C(O)c1cccnc1SCc1cccc(Cl)c1` gave Cycloheximide cs 34, MARV entry inh -9%[46.1 µM], LASV entry inh 4%, Shiga toxin inh 31, Vaccinia mCherry 9% and VACV Venus inh 0%.
Screening COC(=O)c1ccc(COc2cccnc2[N+](=O)[O-])cc1 returned Cycloheximide cs 24*, MARV entry inh 3%[46.1 µM], LASV entry inh -7%, Shiga toxin inh 35*, Vaccinia mCherry -8% and VACV Venus inh -14%.
For Cc1cccc(N=C2NC(=O)/C(=C/C=C/c3ccco3)S2)c1 the results were Cycloheximide cs -2, MARV entry inh inconclusive, LASV entry inh 18µM*, Shiga toxin inh -13, Vaccinia mCherry inconclusive and VACV Venus inh -17%.
Screening CCNc1nc(NC(C)(C)C)nc(N2CCCC2)n1 returned Cycloheximide cs -3, MARV entry inh 3.2µM*, LASV entry inh inconclusive, Shiga toxin inh -4, Vaccinia mCherry -13% and VACV Venus inh -26%.
For CCOc1ccccc1CNC(=O)c1ccc(N2Cc3ccccc3Oc3ncccc32)s1 the results were LASV entry inh -3%[46.1 µM], Vaccinia mCherry -16% and VACV Venus inh -10%.
`C=C(C)COc1ccc(-c2[nH]ncc2-c2ccc(Br)cc2)c(O)c1` gave Cycloheximide cs -4, MARV entry inh 3.3µM*, LASV entry inh inconclusive, Shiga toxin inh -11, Vaccinia mCherry inconclusive and VACV Venus inh inconclusive.
For CC(C)[C@H](NC(=O)c1c(F)cccc1F)C(=O)N1CCN(c2ccc(F)cc2)CC1 the results were Cycloheximide cs 8, MARV entry inh 0%[46.1 µM], LASV entry inh -20%[46.1 µM], Shiga toxin inh 12, Vaccinia mCherry -18% and VACV Venus inh -19%.
`Cc1cc(C(F)(F)F)c(C#N)c(SCC(=O)Nc2nc3cc(Br)ccc3s2)n1` gave Cycloheximide cs 39*, MARV entry inh inconclusive, LASV entry inh inconclusive, Shiga toxin inh 33*, Vaccinia mCherry -5% and VACV Venus inh -6%.
CCOC(=O)NN=C1C[C@@H](O)[C@@H](O)[C@@H]2[C@H]3C(=O)N([C@@H](C)c4ccccc4)C(=O)[C@@H]3CC[C@@H]12 was read as MARV entry inh -22%[14.2 µM].
For CC(=O)c1ccc(/C=C/c2nc3ccccc3n2C)o1 the results were Cycloheximide cs 38*, MARV entry inh inconclusive, LASV entry inh inconclusive, Shiga toxin inh 61*, Vaccinia mCherry -10% and VACV Venus inh -4%.
For COC(=O)c1ccc2nc(NC(=O)CN3C(=O)CCC3=O)sc2c1 the results were Cycloheximide cs 19, MARV entry inh 1%, LASV entry inh 16%, Shiga toxin inh 16, Vaccinia mCherry -11% and VACV Venus inh -5%.
`COC(=O)C/C=C\[C@@H](C)[C@@H](/C=N\OC[C@@H](O)COCc1ccco1)OC` gave MARV entry inh -14%[14.2 µM].
COc1ccc(NC(=S)c2ccncc2)cc1 was read as Cycloheximide cs -2, MARV entry inh -3%, LASV entry inh 4%, Shiga toxin inh 8, Vaccinia mCherry inconclusive and VACV Venus inh -14%.
